Where “and” joins values, the source holds several entries; their conditions need not be identical. Equal entries are not always repeated. The campaign covered roughly 34,000 compounds. About 290 (0.85%) showed an effect of 50% or more. The list comes from a sample in which strong results are over-represented; it also holds similar structures and randomly drawn compounds.
Tested on: Plasmodium falciparum
Experiment: Plasmodium falciparum sporozoite viability assay
Type: functional, organism-based
Set-up: scale not given: in the data most compounds retested in dose-response had high values

Structure (SMILES) | Percent Effect [%] | Percent Effect (10 mM as filed; unlikely as a test dose)
O=C(c1ccc(C2CCCO2)s1)N1CCN(c2ccccc2F)CC1 (stereo unspecified) | – | 80.46% and 89.28% and 82.47%
NC(=O)CC1CCN(C(=O)NCc2ccc(-c3ccn[nH]3)cc2)CC1 | 2.866 | –
Cc1nc(-c2c(C)noc2C)cc(C2CCN(S(=O)(=O)N(C)C)CC2)n1 | 10.55 | –
CC(=O)N[C@H]1CCO[C@@H](c2cccc(NC(=O)C(C)(C)C)c2)C1 | – | 12.38% and 11.09% and 3.549%
Cc1cc2nc(SCC(=O)N3CCCCC3)n(C)c(=O)c2[nH]1 | 16.8 | –
Cc1cnc(CCNc2cccc(CC3CCCNC3)n2)s1.Cl (stereo unspecified) | -6.2 | –
Cc1ccc(Nc2nccc(C3CCN(C(=O)CN)C3)n2)nc1.Cl (stereo unspecified) | – | 81.99% and 45.72% and 74.53%
CCOc1ccc(-c2cc(=O)n3c(n2)CCCCC3)cc1 | -4.121 | –
c1ccc(-c2nc(CNC3CCc4ncnn4C3)cs2)cc1 (stereo unspecified) | 1.596 | –
CC(C)c1n[nH]c(C(=O)Nc2ccnn2C(C)C)c1Br | – | 92.02% and 87.97% and 88.19%
CCCC(C)C(=O)NCc1cn2cc(Br)ccc2n1 (stereo unspecified) | -3.946 | –
COc1cccc(CN2CCCCCC2c2sccc2C)c1O (stereo unspecified) | – | 49.38% and 41.71%
Cc1ccnc(NC(=O)C2(n3cnnn3)CCCCC2)c1 | -7.357 | –
CN(Cc1nnc(-c2cccs2)o1)Cc1nc2c(s1)CCCC2 | – | 22.52% and 35.26% and 20.64%
Cc1ccc(C2CN(Cc3cccc4[nH]ccc34)CCO2)nc1 (stereo unspecified) | 9.691 | –
FC1(F)CCN(Cc2ccncc2)CC12CCN(c1cnccn1)C2.O=C(O)C(F)(F)F.O=C(O)C(F)(F)F.O=C(O)C(F)(F)F (stereo unspecified) | 22.83 | –
CCc1nc(CN2CCCN(Cc3cnn(C)c3)CC2)no1 | -9.563 | –
Fc1ccc(-c2noc([C@@H]3Cc4nc[nH]c4CN3)n2)cc1 | – | 27.52% and 35.27%
CCOc1ccc(C(=O)N2CCCC2c2cnn(C)c2)cn1 (stereo unspecified) | 2.866 | –
O=C(CC1CC1)N1CCCn2nnc(CNc3ncccn3)c2C1 | 2.773 | –
O=C(CCc1ccsc1)Nc1ccnn1C1CCS(=O)(=O)C1 (stereo unspecified) | -2.999 | –
CC(NC(=O)c1cc(C(C)C)[nH]n1)C(=O)Nc1ccccc1 (stereo unspecified) | – | 72.25% and 63.23% and 81.29%
COCCN1CCC2(CCN(C(=O)c3ccc(F)cc3)CC2)C1=O | 6.318 | –
CN1CCCC1CCn1ccnc1-c1nc(-c2ccccc2)no1 (stereo unspecified) | – | 77.95% and 70.89%
Cl.O=C(Nc1ccccn1)c1cncc(C2CCNCC2)n1 | -0.4476 | –
CCc1noc(CN(CC)Cc2cc3cc(C)ccc3[nH]c2=O)n1 | -10 | –

Structure (SMILES) | Percent Effect [%] | Percent Effect (10 mM as filed; unlikely as a test dose)
O=C(CN1CCC(c2cc(=O)n3c(n2)CCCCC3)CC1)N1CCCC1 | -0.7803 | –
CCCNC(=O)c1ncn2c1CN(CC(C)C)S(=O)(=O)c1ccccc1-2 | 20.71 | –
Cc1cc(C)n(CC2CCCN2C(=O)CCc2ccncc2)n1 (stereo unspecified) | 1.423 | –
Cc1csc(CNC(=O)N2CCN(Cc3cc(C)on3)CC2)n1 | 3.68 | –
Cc1noc(NC(=O)c2ccc(OC(F)(F)F)cc2)n1 | -13.94 | –
CNC(=O)[C@@H]1CCO[C@@H]2CCN(CCc3ccccc3)C[C@H]21.O=C(O)C(F)(F)F | 14.59 | –
Cc1nc(COc2ccc(N(C)S(C)(=O)=O)cc2)sc1C | – | 53.33% and 78.78% and 74.56%
CC(=O)Nc1nc(C(=O)N2CCCC(n3cncn3)C2)cs1 (stereo unspecified) | – | 82.11% and 81.18% and 79.89%
Cc1cc(C)n(CC2CN(Cc3nc4ccccc4s3)CCO2)n1 (stereo unspecified) | – | 66.96% and 52.93% and 45.91%
CN1CCCC1c1ccnc(C(=O)N(C)C2CCCCC2)c1 (stereo unspecified) | 7.615 | –
c1ccc2sc(N3CCOC(Cn4cccn4)C3)nc2c1 (stereo unspecified) | 9.76 | –
Cn1cnc(-c2nc(C(=O)NC3CC3)c3ccccn23)c1 | 10.82 | –
Cc1nc[nH]c1CN1CCCC12CCN(c1nc3ccccc3s1)CC2 | – | 73.34% and 82.13%
CC(=O)N1CCCC1C(=O)NCCOc1cccc(F)c1 (stereo unspecified) | -6.239 | –
CNC(=O)N1CC[C@H]2N(C)CC[C@@]2(C(=O)N2CCOCC2)CC1.O=C(O)C(F)(F)F | 9.37 | –
CS(=O)(=O)NCc1cc(-c2cc(F)cc(F)c2)nc(N2CCCC2)n1 | 13.63 | –
Cc1cn2c(n1)C(CNCC1=Cc3ccccc3OC1)CCC2 (stereo unspecified) | – | 102.3% and 118.3% and 103.2%
CC(C)c1ncc2c(n1)CN(Cc1nc(-c3cccs3)no1)CC2 | – | 13.28% and 7.226% and -0.3719%
O=C(Nc1ccccc1)c1nn(C2CCS(=O)(=O)C2)c2c1CCCC2 (stereo unspecified) | – | 23.34% and 42.14% and 38.32%
O=C(NCC1CC1)C1CN(C(=O)NC2CCCC2)Cc2cncn2C1 (stereo unspecified) | 10.46 | –
CN1C(=O)CCCC12CCCN(C(=O)c1ccoc1)C2 (stereo unspecified) | 8.123 | –
C[C@@H]1CN(Cc2ccccn2)C[C@]12CCN(Cc1cccnc1)C2=O.O=C(O)C(F)(F)F.O=C(O)C(F)(F)F.O=C(O)C(F)(F)F | -3.791 | –
CC(NCc1ccccc1Cl)c1ccc2[nH]c(=O)[nH]c2c1 (stereo unspecified) | 4.238 | –
CC(=O)N1CCOC(c2cc(N3CC(O)C3)nc(C)n2)C1 (stereo unspecified) | -19.49 | –
c1ccc(Cc2noc(CN3CCc4c(ncn4C4CC4)C3)n2)cc1 | – | -14.98% and -2.391% and 8.348%

From ChEMBL document CHEMBL3988442, “University of Dundee, Small-Polar-MMV Screening Library” (2021)
